Results filed as inconclusive are left out. Unmarked numbers belong to inactive results. The call rests on the fitted dose curve.
Test: cAMP Responsive Elements (CRE) small molecule agonists, cell-based qHTS assay (AID 1963590)
Settings: CRE-bla HEK293T, beta-lactamase FRET ratio, 3 h; series mostly up to 92.4 µM; activation: at the top concentration
Description: U.S. Tox21 Program National Center for Advancing Translational Sciences [NCATS] Division of Preclinical Innovation [DPI] U.S. Environmental Protection Agency [EPA] National Institutes of Environmental Health Sciences [NIEHS] National Toxicology Program [NTP] U.S. Food and Drug Administration [FDA] Tox21 Assay Overview: CREB (cyclic-AMP Responsive Element Binding Protein) is a cellular transcription factor. It binds to certain DNA sequences called cAMP Responsive Elements (CRE) and regulates the transcription of the genes. […] This cell line can be used to find agonists/antagonists of the cyclic AMP signaling pathway. The activation of the report gene under culture conditions can be detected by fluorescence intensity. This cell line has been used to screen the Tox21 10K compound library to identify agonists that induce oxidative stress.
Tox21 Assay Protocol Summary: CRE-bla Hek 293T cells were suspended in assay medium (DMEM containing 10% dialyzed FBS, 0.1 mM NEAA, 1 mM sodium pyruvate and 25 mM HEPES) and dispensed at 2,000 cells/5 uL /well into 1536-well black wall/clear bottom plates using a Multidrop Combi (ThermoFisher Scientific, Waltham, MA) dispenser. After the assay plates were incubated at 37 C/5% CO2 for 18 hrs, 23 nL of compounds dissolved in DMSO, positive controls or DMSO only was transferred to the assay plate by a pintool workstation (Kalypsys, San Diego, CA). After the plates were incubated at 37 C/5% CO2 for 3 hrs, 1 uL of LiveBLAzer B/G FRET substrate (Invitrogen, Carlsbad, CA) was added to each well using Bioraptr Flying Reagent Dispenser (FRD, Aurora Discovery, San Diego, CA). The plates were incubated at room temperature for 2 h.
On the % scale 0 is the no-effect control and ±100 the full control effect.

**Q.** For CN1C(=O)OC(C)(C)C1=O, which “activation” value is on record?
**A.** The value was 0.157%.

**Q.** With CC1=C(C)C(=O)C(C(CCCCCC(=O)O)c2ccccc2)=C(C)C1=O (stereo not given) as the compound, how does the “activation” value read?
**A.** The value was -0.932% [at 42.5 µM].

**Q.** With CCOC(=O)[C@H](CCc1ccccc1)N[C@@H](C)C(=O)N1CCC[C@H]1C(=O)O as the compound, how does the “activation” value read?
**A.** Its value is -1.36% [at 42.5 µM].

**Q.** With CCN(CC)CC(=O)Nc1c(C)cccc1C(=O)OC as the compound, how does the “activation” value read?
**A.** Its value is -0.538% [at 42.5 µM].

**Q.** For Cc1nc2n(c(=O)c1CCN1CCC(c3noc4cc(F)ccc34)CC1)CCC[C@H]2O, which activation is on record?
**A.** The activation was -1.39% [at 19 µM].

**Q.** With CN1CCCCC1CCN1c2ccccc2Sc2ccc(S(C)=O)cc21 (stereo not given) as the compound, how does the “activation” value read?
**A.** The value was 0.111% [at 42.5 µM].

**Q.** Which “activation” value does the source give for O=C=Nc1cccc(C(F)(F)F)c1 here?
**A.** The value was -0.587%.

**Q.** Which “activation” value does the source give for C/C=C(\C)C(=O)OCCC(C)CCC=C(C)C (stereo not given) here?
**A.** The value was 0.0346%.

**Q.** Which “activation” value does the source give for CC=C(Cl)Cl here?
**A.** The value was 0.501%.

**Q.** With CCCCCCCCCI as the compound, how does the “activation” value read?
**A.** Its value is 2.58%.

**Q.** Which “activation” value does the source give for CC1OCCC1=O (stereo not given) here?
**A.** Its value is -1.85%.

**Q.** For CCCCCCCCCC(=O)N(C)C, which “activation” value is on record?
**A.** The value was -0.204%.

**Q.** With O=C(Nc1ccc2c(O)c(N=Nc3ccc(N=Nc4ccc(S(=O)(=O)O)cc4)cc3)c(S(=O)(=O)O)cc2c1)c1ccccc1 as the compound, how does the “activation” value read?
**A.** Its value is -0.565%.

**Q.** For Cc1ccc(Cl)c(OCC(O)CNC(C)(C)C)c1 (stereo not given), which “activation” value is on record?
**A.** Its value is -1.43% [at 42.5 µM].

**Q.** Which “activation” value does the source give for C/C(=C\C(C)CC(C)CC(C)C)C1CC(=O)OC1=O (stereo not given) here?
**A.** Its value is 3.01%.

**Q.** Which “activation” value does the source give for COCCCN1CCC(NC(=O)c2cc(Cl)c(N)c3c2OCC3)CC1 here?
**A.** The value was 0.379% [at 42.5 µM].

**Q.** For CCN(CC)CCSC(=O)C(c1ccccc1)c1ccccc1, which “activation” value is on record?
**A.** The value was 0.38% [at 42.5 µM].

**Q.** Which “activation” value does the source give for CCCCCCCCCCCCCCCCCCN(C)C here?
**A.** The value was -0.499% [at 42.5 µM].

**Q.** Which “activation” value does the source give for O=C(CS)Nc1ccccc1 here?
**A.** The value was -0.337% [at 42.5 µM].

**Q.** With CCOC(=N)CC(=O)OCC as the compound, how does the “activation” value read?
**A.** Its value is -2.43%.

**Q.** For CC12CCCC=C1C(=O)OC2=O (stereo not given), which “activation” value is on record?
**A.** The value was -0.167%.

**Q.** For CCC(C)CCCC(C)(C)O (stereo not given), which “activation” value is on record?
**A.** The value was -1.17%.

**Q.** Which “activation” value does the source give for O=C(Cn1ccnc1[N+](=O)[O-])NCCO here?
**A.** Its value is 1.28% [at 42.5 µM].

**Q.** For CNS(=O)(=O)CCc1ccc2[nH]cc(C3CCN(C)CC3)c2c1, which “activation” value is on record?
**A.** The value was -1.32% [at 42.5 µM].

**Q.** Which “activation” value does the source give for CNS(=O)(=O)Cc1ccc2[nH]cc(CCN(C)C)c2c1 here?
**A.** Its value is 0.721% [at 42.5 µM].

**Q.** For O=c1cc[nH]cc1, which “activation” value is on record?
**A.** The value was 0.0341%.

**Q.** Which “activation” value does the source give for CN1[C@@H]2CC[C@H]1CC(OC(=O)c1c[nH]c3ccccc13)C2 (stereo not given in full) here?
**A.** Its value is -0.359% [at 42.5 µM].

**Q.** Which “activation” value does the source give for On1nnc2ccccc21 here?
**A.** The value was -1.04%.

**Q.** For CCn1cc(C(=O)O)c(=O)c2cc(F)c(N3CCN(C)CC3)cc21, which activation is on record?
**A.** Its activation is -2.07% [at 19 µM].

**Q.** Which “activation” value does the source give for C=CC(=O)OCC(Br)CBr (stereo not given) here?
**A.** Its value is -1.03%.

**Q.** For O=C(Oc1ccccc1)c1ccccc1C(=O)Oc1ccccc1, which “activation” value is on record?
**A.** Its value is 11.5%.

**Q.** Which “activation” value does the source give for C/C(=N\[Si](C)(C)C)O[Si](C)(C)C here?
**A.** Its value is 0.146%.

**Q.** With CCC(C)N(C)C(=O)c1cc2ccccc2c(-c2ccccc2Cl)n1 (stereo not given) as the compound, how does the “activation” value read?
**A.** The value was 3.95% [at 42.5 µM].

**Q.** With CCOC(=O)OC(C)OC1=C(C(=O)Nc2ccccn2)N(C)S(=O)(=O)c2ccccc21 (stereo not given) as the compound, how does the “activation” value read?
**A.** Its value is 1.41% [at 42.5 µM].

**Q.** For NC(=O)C(=O)N/N=C/c1ccc([N+](=O)[O-])o1, which “activation” value is on record?
**A.** The value was 2.6% [at 42.5 µM].

**Q.** For Cc1cccc(C)c1C, which “activation” value is on record?
**A.** The value was 0.218%.

**Q.** With COC(=O)c1ccc(I)cc1S(=O)(=O)NC(=O)Nc1nc(C)nc(OC)n1 as the compound, how does the “activation” value read?
**A.** Its value is -2.2%.

**Q.** Which “activation” value does the source give for O=C(NS(=O)(=O)/C=C/c1ccccc1)c1ccc(F)cc1Cl here?
**A.** The value was 0.256%.

**Q.** Which “activation” value does the source give for O=C(O)c1cccc(C(=O)O)n1 here?
**A.** The value was 0.0943%.

**Q.** For Cc1ccc(N)nc1, which “activation” value is on record?
**A.** Its value is -0.395%.
